Source: the supplement of paper PMC5919970
Where a name gives a salt, the structure may show the parent alone. The full ranking holds about 2,000 compounds; the median of “fractional viability relative to vehicle” is about 0.92, and the lowest 2% start at about 0.11. What follows is part of a selection rich in the lowest values, with near analogues and random picks from the rest.

Tested on: TYKNU
Test: fractional viability relative to vehicle; TYKNU is a high-grade serous ovarian cancer line; higher = less growth inhibition
Details: 72 h, genotype: OPA1 knockout (sgOPA1 #2)
Method in brief: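 TYKNU control cells or lentiCRISPRv2 knockout derivatives were seeded at 500 cells per well into drug-stamped 384-well plates holding a ~2100-compound library at 2 or 10 μM, in duplicate. Cells were grown at 37 °C in 5% CO2 in RPMI 1640 with 10% FBS, and drug treatment lasted 72 h. Viability was read by Cell Titer Glo luminescence. Duplicate treatment wells were averaged and normalised to duplicate control wells from the same plate position.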

Row | Structure (SMILES) | fractional viability (2uM) | fractional viability (10uM)
1 | CC(=O)Nc1ccc(C(=O)Nc2ccccc2N)cc1 [CI994 (Tacedinaline)] | 0.755 | 0.434
2 | CCN(CC)CCN(Cc1ccc(-c2ccc(C(F)(F)F)cc2)cc1)C(=O)Cn1c(SCc2ccc(F)cc2)nc(=O)c2c1CCC2 | 0.76 | 0.0367
3 | CNc1cc(-c2cccc(Cl)c2Cl)nc(N)n1 | 0.476 | 0.368
4 | CCCCc1oc2ccccc2c1C(=O)c1cc(I)c(OCCN(CC)CC)c(I)c1 [Amiodarone HCl] | 0.994 | 0.867
5 | COc1ccc(-c2nc(N3CCOCC3)c3sc(CN(C)c4ncc(C(=O)NO)cn4)cc3n2)cn1 | 0.118 | 0.115
6 | CCOC(=O)c1ccc(NC2CCCCC2)c(N)c1 [Ferrostatin-1 (Fer-1)] | 1.03 | 0.934
7 | C=CC(=O)N1C/C(=C\c2ccc([N+](=O)[O-])cc2)C(=O)/C(=C/c2ccc([N+](=O)[O-])cc2)C1 | 0.0989 | 0.111
8 | O=C1NC(=O)/C(=C/c2ccc(-c3ccc(F)cc3O)o2)S1 | 0.814 | 0.742
9 | Cc1nc(-c2cccnc2)sc1C(=O)Nc1ccccc1-c1cn2c(CN3CCOCC3)csc2n1 | 0.748 | 0.855
10 | O=C(CSc1nc2c(c(=O)n1-c1ccccc1)SCC2)Nc1ccc(-c2ccccc2)cn1 | 1.09 | 0.948
11 | CC(C)(C)C(=O)Nc1ccc2c(c1)C(=O)C(=O)c1ccccc1-2 | 0.181 | 0.0604
12 | Nc1ncnc2c1C(=O)N(c1ccc([C@H]3CC[C@H](CC(=O)O)CC3)cc1)CCO2 | 0.723 | 0.773
13 | O=C(N/N=C/c1cc(O)c(O)cc1O)c1cc2ccccc2cc1O [Dyngo-4a] | 1.04 | 1.16
14 | COc1ncc(-c2ccc3nccc(-c4ccnnc4)c3c2)cc1NS(=O)(=O)c1ccc(F)cc1F | 0.354 | 0.0636
15 | CCCCc1oc2ccc(NS(C)(=O)=O)cc2c1C(=O)c1ccc(OCCCN(CCCC)CCCC)cc1 [Dronedarone HCl] | 0.835 | 0.106
16 | COc1ccc(CCc2nc3cc(-c4c(C)noc4C)ccc3n2C[C@H](C)N2CCOCC2)cc1Cl | 0.813 | 0.639
17 | CC(C)(C)NS(=O)(=O)c1cncc(-c2cc(F)c3nc(N)nn3c2)c1 | 1.04 | 1.06
18 | O=C(O)c1ccccc1 [Benzoic Acid] | 0.885 | 0.957
19 | CNc1nc(Nc2cn(C(C)(C)C#N)nc2C)ncc1C(F)(F)F | 0.801 | 0.885
20 | CN1CCC(Nc2nc(Nc3ccc(Oc4ccccc4)cc3)c3c(=O)[nH]cc(Br)c3n2)CC1 | 0.289 | 0.0528
21 | N#C/C(=C1/SC[C@@H](c2ccc(Cl)cc2Cl)S1)n1ccnc1 [Luliconazole] | 0.989 | 0.818
22 | COc1ccc(/C=C\c2cc(OC)c(OC)c(OC)c2)cc1O [Combretastatin A4] | 0.313 | 0.292
23 | Oc1nc(-c2ccc(C(F)(F)F)cc2)nc2c1CSCC2 | 1.13 | 0.683
24 | Cc1ccc(C(=O)Nc2ccc(CN3CCN(C)CC3)c(C(F)(F)F)c2)cc1C#Cc1cnc2cccnn12 | 0.67 | 0.106
25 | COc1ccc(C[C@H](NC(=O)[C@H](C)NC(=O)CN2CCOCC2)C(=O)N[C@@H](Cc2ccccc2)C(=O)[C@@]2(C)CO2)cc1 | 0.149 | 0.144

Row | Structure (SMILES) | fractional viability (2uM) | fractional viability (10uM)
26 | Cc1ccc(-n2sc(=O)n(Cc3ccc(F)cc3)c2=O)cc1 | 0.801 | 0.457
27 | CC1(C)S[C@@H]2[C@H](NC(=O)[C@H](NC(=O)N3CCN(S(C)(=O)=O)C3=O)c3ccccc3)C(=O)N2[C@H]1C(=O)O [Mezlocillin Sodium] | 0.892 | 0.979
28 | COC(=O)c1ccc2c(c1)[nH]c1ncnc(NCCCN3CCCCC3)c12 | 0.785 | 0.985
29 | CCc1ccc(OCc2ccccc2C(=O)Nc2ccc3nc(C)cc(N)c3c2)cc1 | 0.16 | 0.0251
30 | CCN(CC)CCCC(C)Nc1nc(C)cc(Nc2ccc3nc(C)cc(N)c3c2)n1 (stereo unspecified) | 0.891 | 0.898
31 | COc1cc(-c2cc(-c3ccc(N4CCNCC4)cc3)cnc2C)cc(OC)c1OC | 0.878 | 0.835
32 | COc1ccc(-c2ccc3ncc4c(c3c2)n(-c2ccc(N3CCNCC3)c(C(F)(F)F)c2)c(=O)n4C)cn1 | 0.111 | 0.0546
33 | CCOc1cc(C(C)(C)C)ccc1C1=N[C@@](C)(c2ccc(Cl)cc2)[C@@](C)(c2ccc(Cl)cc2)N1C(=O)N1CCN(CCCS(C)(=O)=O)CC1 | 0.49 | 0.469
34 | CC(=O)c1cc2c(o1)C(=O)c1ccccc1C2=O [Napabucasin] | 0.0542 | 0.0318
35 | O=C(O)c1ccc(-c2c[nH]c3ncc(-c4ccccc4)cc23)cc1C1CCCC1 | 0.98 | 1.11
36 | Cc1nn(-c2ccccc2)c(C)c1C=NN1CCN(Cc2ccccc2)CC1 | 0.946 | 0.905
37 | CC(C)(C)OC(=O)Nc1ccc(-c2cc(C(=O)NCCCCCCC(=O)NO)no2)cc1 | 0.367 | 0.171
38 | CCS(=O)(=O)Nc1ccc2c(c1)/C(=C(/Nc1ccc(CN3CCCCC3)cc1)c1ccccc1)C(=O)N2 [Hesperadin] | 0.544 | 0.113
39 | O=C(NCc1ccncc1)C12CC3CC(C1)CC(c1ccc(Cl)cc1)(C3)C2 | 1.06 | 0.861
40 | COc1ccc2c(c1)CCC1C2CCC2(C)C(NCCCCCCN3C(=O)C=CC3=O)CCC12 (stereo unspecified) | 0.747 | 0.738
41 | COc1cccc2c1C(=O)c1c(O)c3c(c(O)c1C2=O)C[C@@](O)(C(=O)CO)C[C@@H]3O[C@H]1C[C@H](N)[C@H](O)[C@H](C)O1 [Doxorubicin (Adriamycin)] | 0.738 | 0.726
42 | CNS(=O)(=O)Nc1nccc(Cc2c(C)c3ccc(Oc4ncccn4)cc3oc2=O)c1F | 0.508 | 0.376
43 | OCCn1cc(-c2cnc3nnn(Cc4ccc5ncccc5c4)c3n2)cn1 | 1.09 | 1.14
44 | COc1cc2ncnc(Nc3ccc(O)c(Br)c3)c2cc1OC | 1.37 | 1.19
45 | O=C(NO)c1cccc(C(=O)NCCc2ccccc2)c1 | 0.926 | 0.933
46 | CC(=O)Nc1ccccc1 [Acetanilide] | 0.946 | 0.905
47 | CCC1C/C(=C\c2cccnc2)C(=O)/C(=C/c2cccnc2)C1 (stereo unspecified) | 0.442 | 0.189
48 | O=C(c1ccc(OCCCc2c[nH]cn2)cc1)C1CC1 [Ciproxifan] | 1.1 | 0.986
49 | COc1cc2c(cc1OC)CN(CCc1ccc(NC(=O)c3cc(OC)c(OC)cc3NC(=O)c3cnc4ccccc4c3)cc1)CC2 [Tariquidar] | 0.891 | 0.459
50 | Cn1c(=O)c(F)c(Nc2ccc(I)cc2F)c2c(=O)n(C[C@@H](O)CO)cnc21 | 0.516 | 0.403

Row | Structure (SMILES) | fractional viability (2uM) | fractional viability (10uM)
51 | CN(C)CCNC(=O)c1cccn2c(=O)c3cc4ccccc4cc3nc12 | 0.61 | 0.294
52 | CCOc1nc2cccc(C(=O)O)c2n1Cc1ccc(-c2ccccc2-c2noc(=O)[nH]2)cc1 [Azilsartan] | 0.997 | 1.12
53 | C=CC(=O)Nc1cccc(Sc2nc(Nc3ccc(N4CCN(C)CC4)cc3)ncc2Cl)c1 | 1.31 | 0.1
54 | Cc1ccc(NC(=O)Nc2cc(C(F)(F)F)ccc2F)cc1Nc1ccc2c(c1)NC(=O)/C2=C\c1ccc[nH]1 | 0.83 | 0.932
55 | CCOC(=O)c1[nH]c2cc(Cl)ccc2c1C(C(=O)NC(C)(C)C)N(C=O)Cc1ccc(Cl)cc1 (stereo unspecified) | 0.864 | 0.464
56 | CC(=O)c1cc([N+](=O)[O-])c(Sc2ccc(F)cc2F)s1 | 0.985 | 0.596
57 | COc1cc2c(Oc3ccc4[nH]c(C)cc4c3F)ncnc2cc1OCCCN1CCCC1 [Cediranib (AZD2171)] | 1.1 | 0.181
58 | O=C1O[C@H]([C@@H](O)CO)C([O-])=C1O.[Na+] [Sodium ascorbate] | 1.02 | 0.95
59 | Nc1nc(Nc2ccc3c(c2)CCC(N2CCCC2)CC3)nn1-c1cc2c(nn1)-c1ccccc1CCC2 (stereo unspecified) | 0.566 | 0.0864
60 | COc1nccc(-c2c(-c3ccc(F)cc3)ncn2C2CCC(O)CC2)n1 (stereo unspecified) | 0.999 | 0.786
61 | CC(C)NCCCn1c(Sc2cc3c(cc2I)OCO3)nc2c(N)ncnc21 | 0.428 | 0.48
62 | COc1cc2ncnc(Sc3nnc(C)s3)c2cc1OC | 0.789 | 0.16
63 | CNCc1ccc(C)c(NC(=O)c2ccc(Nc3nc(-c4ccccc4)c4ccccc4n3)cc2)c1 | 1.13 | 0.134
64 | Cc1noc(C)c1-c1ccc(-c2cc(C(N)=O)c(NC(N)=O)s2)c(O[C@H]2CCNC2)c1 | 0.847 | 0.778
65 | CS(=O)(=O)CCNCc1ccc(-c2ccc3ncnc(Nc4ccc(OCc5cccc(F)c5)c(Cl)c4)c3c2)o1 | 1.05 | 0.369
66 | COC(=O)N1CCN(Cc2cccc(NC(=O)Nc3ccc(C)nc3)c2F)CC1 | 1.01 | 0.982
67 | Nc1nc(=S)c2ncn([C@H]3C[C@H](O)[C@@H](CO)O3)c2[nH]1 | 1.03 | 0.763
68 | CC(=O)[C@]1(O)Cc2c(O)c3c(c(O)c2[C@@H](O[C@H]2C[C@H](N)[C@H](O)[C@H](C)O2)C1)C(=O)c1ccccc1C3=O [Idarubicin HCl] | 0.56 | 0.0586
69 | CN1CCN(c2ccc(C(=O)Nc3n[nH]c4ccc(Cc5cc(F)cc(F)c5)cc34)c(NC3CCOCC3)c2)CC1 [Entrectinib (RXDX-101)] | 0.712 | 0.113
70 | C=C1[C@H](CO)[C@@H](O)C[C@@H]1n1cnc2c(=O)[nH]c(N)nc21 [Entecavir Hydrate] | 1.01 | 0.935
71 | O=C1C(=O)N(Cc2ccc(Cl)c(Cl)c2)c2ccccc21 [Apoptosis Activator 2] | 0.461 | 0.287
72 | C=CC(=O)Nc1ccc2ncnc(Nc3cccc(Br)c3)c2c1 | 0.982 | 0.588
73 | CCCCCCCCc1ccc(CCC(N)(CO)CO)cc1 [Fingolimod (FTY720) HCl] | 1.08 | 0.0752
